This is an account of results in PubChem BioAssay (EPA / NIEHS).

Structures are written as SMILES. Records with an inconclusive call do not appear. Active and inactive are the calls of the source. How the source made its calls: active means hit-call score of the fitted dose curve at least 0.9, where 1 is the maximum; inconclusive means response in the unintended direction; inactive means score below 0.9.

In experiment [1] the target is human Serotonin, 5-Hydroxytryptamine Receptor 6 (5HT6), HTR6 (gene 3362) (UniProt P50406). The experiment in a line: NVS_GPCR_h5HT6: NovaScreen (NVS) G Protein-Coupled Receptor Assay for human Serotonin, 5-Hydroxytryptamine Receptor 6 (5HT6) (AID 2283253). A digest of the protocol:
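Filter scintillation counting of radioligand displacement from HEK293-expressed 5HT6, 1 hour post-dose, with loss of signal relative to DMSO. Single 25 uM duplicates first, with concentration series for confirmation.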

Experiment [2] deals with human Serotonin, 5-Hydroxytryptamine Receptor 7 (5HT7), HTR7 (gene 3363) (UniProt P34969). In words: NVS_GPCR_h5HT7: NovaScreen (NVS) G Protein-Coupled Receptor Assay for human Serotonin, 5-Hydroxytryptamine Receptor 7 (5HT7) (AID 2283255).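 Further: hits reduce specific radioligand binding relative to DMSO.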 In short, it runs like this:
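Filter-bound radioactivity counted after 1 h, with loss of specific radioligand binding fitted against DMSO. Membrane protein came from CHO cells expressing human 5HT7. Chemicals were tested first at 25 uM in duplicate, then in concentration series if active.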

For experiment [3], the target named is human Adrenergic, Alpha 2A Receptor (Adra2A), ADRA2A (gene 150) (UniProt P08913). The experiment in a line: NVS_GPCR_hAdra2A: NovaScreen (NVS) G Protein-Coupled Receptor Assay for human Adrenergic, Alpha 2A Receptor (Adra2A) (AID 2283257). In short, it runs like this:
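Displacement of a specific radioligand from HT29 membrane protein was counted by filter scintillation after 1 h. Compounds were screened in duplicate at 25 uM, and actives were retested in concentration series. Fitting was positive-direction against DMSO.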

In experiment [4] the target is Type-1 angiotensin II receptor (Homo sapiens) (UniProt P30556). The experiment in a line: NVS_GPCR_hAT1: NovaScreen (NVS) G Protein-Coupled Receptor Assay for human Angiotensin II receptor type 1 (AT1) (AID 2283263). A digest of the protocol:
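Hits from a 25 uM duplicate screen (threshold e.g. 30% inhibition) were run in concentration-response with 50 uM top concentration. Displacement of specific radioligand from KAN-TS membrane preparations measured after 3 h by filter scintillation, DMSO as baseline.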

In experiment [5] the target is Beta-2 adrenergic receptor (Homo sapiens) (UniProt P07550). In words: NVS_GPCR_hAdrb2: NovaScreen (NVS) G Protein-Coupled Receptor Assay for human Adrenergic, Beta 2 Receptor (Adrb2) (AID 2283261). A digest of the protocol: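 Compounds screened in duplicate at 25 uM, then actives in concentration series. Human beta-2 receptor from CHO material, cell-free; radioligand displacement after 1 h measured by filtration and scintillation against DMSO baseline.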
Sequence of Beta-2 adrenergic receptor (Homo sapiens) (P07550 whole entry, looked up): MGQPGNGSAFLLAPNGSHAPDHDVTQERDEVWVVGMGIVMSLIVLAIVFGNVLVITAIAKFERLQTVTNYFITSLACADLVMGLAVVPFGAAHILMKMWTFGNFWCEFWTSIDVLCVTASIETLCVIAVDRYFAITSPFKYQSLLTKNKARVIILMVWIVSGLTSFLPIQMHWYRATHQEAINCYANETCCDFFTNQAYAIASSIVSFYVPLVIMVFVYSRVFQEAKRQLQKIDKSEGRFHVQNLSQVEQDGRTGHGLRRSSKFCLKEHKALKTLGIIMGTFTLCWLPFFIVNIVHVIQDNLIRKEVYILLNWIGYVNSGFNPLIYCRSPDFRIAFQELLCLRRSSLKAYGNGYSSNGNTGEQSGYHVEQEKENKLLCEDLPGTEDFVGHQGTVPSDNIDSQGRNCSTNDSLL

The target of experiment [6] is human Dopamine Receptor D2 (DRD2), DRD2 (gene 1813) (UniProt P14416). In words: NVS_GPCR_hDRD2s: NovaScreen (NVS) G Protein-Coupled Receptor Assay for human Dopamine Receptor D2 (DRD2) (AID 2283266). A digest of the protocol: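 Test compound (25 uM, duplicate in the primary screen; concentration series at follow-up) competed with radioligand for human DRD2 in CHO-derived membrane protein. Filter-based scintillation counting was done 1.5 hours after dosing, with loss of signal analysed against DMSO.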
Sequence of human Dopamine Receptor D2 (DRD2), DRD2 (gene 1813) (P14416 whole entry, looked up): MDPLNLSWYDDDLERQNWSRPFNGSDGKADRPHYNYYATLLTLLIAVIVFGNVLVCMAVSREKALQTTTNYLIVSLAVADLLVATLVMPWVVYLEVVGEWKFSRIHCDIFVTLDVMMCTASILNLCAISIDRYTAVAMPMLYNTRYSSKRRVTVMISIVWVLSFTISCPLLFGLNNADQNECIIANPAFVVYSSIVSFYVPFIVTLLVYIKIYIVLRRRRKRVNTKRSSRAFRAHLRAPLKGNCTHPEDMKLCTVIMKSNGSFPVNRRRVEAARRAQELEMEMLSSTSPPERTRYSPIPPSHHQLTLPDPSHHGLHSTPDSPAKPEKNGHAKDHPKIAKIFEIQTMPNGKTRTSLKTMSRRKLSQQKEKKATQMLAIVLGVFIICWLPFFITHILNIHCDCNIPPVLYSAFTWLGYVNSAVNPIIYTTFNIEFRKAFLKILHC

Sequence of human Adrenergic, Alpha 2A Receptor (Adra2A), ADRA2A (gene 150) (P08913 whole entry, looked up): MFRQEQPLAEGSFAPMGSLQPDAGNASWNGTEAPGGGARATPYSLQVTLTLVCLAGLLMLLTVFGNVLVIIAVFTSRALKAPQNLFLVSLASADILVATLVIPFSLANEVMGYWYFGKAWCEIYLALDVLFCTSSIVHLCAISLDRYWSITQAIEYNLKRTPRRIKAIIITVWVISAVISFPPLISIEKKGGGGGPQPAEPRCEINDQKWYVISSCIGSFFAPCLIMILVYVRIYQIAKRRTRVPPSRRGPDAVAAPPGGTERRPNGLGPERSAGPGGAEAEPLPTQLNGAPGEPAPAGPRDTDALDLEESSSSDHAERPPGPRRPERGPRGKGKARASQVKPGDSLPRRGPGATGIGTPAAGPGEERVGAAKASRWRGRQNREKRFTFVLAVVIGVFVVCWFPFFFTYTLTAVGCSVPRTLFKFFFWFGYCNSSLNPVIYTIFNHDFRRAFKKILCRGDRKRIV
Sequence of human Serotonin, 5-Hydroxytryptamine Receptor 6 (5HT6), HTR6 (gene 3362) (P50406 whole entry, looked up): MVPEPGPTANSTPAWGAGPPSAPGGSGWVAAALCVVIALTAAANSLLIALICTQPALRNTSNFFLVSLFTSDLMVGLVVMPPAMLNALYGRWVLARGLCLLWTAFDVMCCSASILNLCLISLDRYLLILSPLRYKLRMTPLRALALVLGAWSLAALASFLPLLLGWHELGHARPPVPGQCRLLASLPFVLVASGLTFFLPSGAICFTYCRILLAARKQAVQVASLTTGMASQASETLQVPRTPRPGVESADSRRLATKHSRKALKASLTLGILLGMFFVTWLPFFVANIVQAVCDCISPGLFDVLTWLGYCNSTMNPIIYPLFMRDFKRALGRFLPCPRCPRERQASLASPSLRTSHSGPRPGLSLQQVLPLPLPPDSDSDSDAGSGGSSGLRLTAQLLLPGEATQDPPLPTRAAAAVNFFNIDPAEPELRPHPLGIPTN
Sequence of human Serotonin, 5-Hydroxytryptamine Receptor 7 (5HT7), HTR7 (gene 3363) (P34969 whole entry, looked up): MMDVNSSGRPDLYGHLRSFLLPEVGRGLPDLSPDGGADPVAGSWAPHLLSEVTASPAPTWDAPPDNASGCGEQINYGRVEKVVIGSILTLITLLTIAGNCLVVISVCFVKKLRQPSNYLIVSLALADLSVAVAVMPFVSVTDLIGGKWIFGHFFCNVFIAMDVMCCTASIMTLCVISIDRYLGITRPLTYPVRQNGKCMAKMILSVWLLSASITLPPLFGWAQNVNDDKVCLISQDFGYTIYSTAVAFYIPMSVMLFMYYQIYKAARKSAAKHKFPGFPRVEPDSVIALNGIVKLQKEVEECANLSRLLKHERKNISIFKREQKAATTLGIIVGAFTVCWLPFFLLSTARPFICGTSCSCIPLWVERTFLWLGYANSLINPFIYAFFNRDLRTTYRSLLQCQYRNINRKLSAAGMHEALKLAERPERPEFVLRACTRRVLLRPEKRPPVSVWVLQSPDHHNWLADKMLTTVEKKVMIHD
Sequence of Type-1 angiotensin II receptor (Homo sapiens) (P30556 whole entry, looked up): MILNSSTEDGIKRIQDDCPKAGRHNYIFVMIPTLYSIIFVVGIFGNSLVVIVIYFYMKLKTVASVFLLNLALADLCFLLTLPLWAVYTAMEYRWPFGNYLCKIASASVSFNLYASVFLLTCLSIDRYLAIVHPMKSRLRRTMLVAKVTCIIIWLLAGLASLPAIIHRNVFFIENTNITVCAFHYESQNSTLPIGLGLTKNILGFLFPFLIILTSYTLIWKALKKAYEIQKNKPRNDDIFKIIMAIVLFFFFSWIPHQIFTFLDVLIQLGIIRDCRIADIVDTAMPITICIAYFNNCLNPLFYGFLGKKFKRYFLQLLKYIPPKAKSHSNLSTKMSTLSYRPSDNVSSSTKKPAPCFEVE

`CSC(C)(C)C=NO`: the result in experiment [1], in experiment [2], in experiment [3] and in experiment [4] was inactive.

Take `CCC(C)(C)c1ccc(O)cc1`: in experiment [1], the result was inactive.

On to `Nc1cc2c3c(c1)C(c1ccccc1)=N[C@@H](NC(=O)c1cccnc1)C(=O)N3CC2`, for which, in experiment [2], the call was inactive.

One may read the AC50 as the midpoint of the concentration-response curve, whichever way the signal moves. `CC(Cc1ccc(OCC(=O)O)cc1)NCC(O)c1csc(C(F)(F)F)n1` (stereo not given): the half-maximal activity concentration (AC50) in experiment [3] is 25 µM (active).

On to `ClC1=C(Cl)C2(Cl)C3C(Cl)C(Cl)CC3C1(Cl)C2(Cl)Cl` (stereo not given), for which the call in experiment [5] and in experiment [6] was inactive.

`CCCN(CCC)c1c([N+](=O)[O-])cc(C(C)C)cc1[N+](=O)[O-]`: the outcome in experiment [6] was inactive.
